Molecules are shown by their SMILES. The panel holds about 83,000 compounds, 20% with a hit somewhere; the sample as a whole holds those more often.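 Results are percent growth after 48 hours of single-concentration exposure. 100 means growth as in untreated cells, lower positive values show inhibition; negative values down to -100 show cell death.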 Calls of active or inactive are those of the source.

The test relates to NCI/ADR-RES ovarian. In words: NCI-60 one-dose screen, 48 h (100 = growth as untreated, 0 = no growth, -100 = all killed). The note with it: 10 µM unless noted. The protocol: Growth inhibition of the NCI/ADR-RES human […] tumor cell line is measured as a screen for anti-cancer activity. Cells are grown in 96 well plates and exposed to the test compound for 48 hours. Compounds are tested at a single concentration, which is 10^-5 M for most compounds. The reported endpoint is percent growth (GI% or GIPRCNT), where numbers from 0 - 100% represent growth inhibition, and numbers from -100% - 0 represent cell death. For example, a value of 40 represents 60% growth inhibition. A value of 0 means no net growth occurred over the course of the experiment. A value of -40 indicates 40% of cells at the beginning of the experiment died by the end of the experiment. A value of -100 means all cells are dead at the end of the experiment.
NCI-60 Human Tumor Cell Lines Screen was performed using the standard one-dose NCI protocol, which is described in more detail at https://dtp.cancer.gov/discovery_development/nci-60/default.htm.
Compounds with GIPRCNT values below 10 were considered active. Activity score was based on GIPRCNT using the following formula: […]
Score is 0 for GIPRCNT values of 100 or above, 50 for GIPRCNT values of 0, and 100 for GIPRCNT values of -100.
As for `Cn1cc(NC(=O)Nc2cc(C(=O)O)n(C)c2)cc1C(=O)O`, the growth was 105% (inactive). To `COc1ccc(NS(=O)(=O)N2CCCCC2)cc1` belongs 116% (inactive); to `COc1ccc2c(c1)sc1nc(-c3ccc(N(C)C)cc3)cn12`, 76.8% (inactive). To `O=C(/C=C/c1c(-c2ccccc2)[nH]c2ccccc12)S(=O)(=O)c1ccccc1` belongs 16.4% (inactive); to `CCCCCN1C(=O)CCC1=O`, 102% (inactive). To `O=C1C=CC(=O)N1c1ccccn1` belongs 106% (inactive); to `O=C1OC(Oc2ccccc2)(c2ccccc2)c2ccccc21` (stereo not given), 100% (inactive); to `NS(=O)(=O)c1ccc(N2CC(c3nc4ccccc4[nH]3)CC2=O)cc1` (stereo not given), 103% (inactive). As for `CCSc1nc(Nc2ccc(S(=O)(=O)Nc3ccon3)cc2)c(C#N)c(-c2cccc(Br)c2)n1`, the growth is 110% (inactive). As for `COc1ccc(C2CC(c3ccc4c(c3)OCO4)=NN2C=O)cc1` (stereo not given), the figure is 103% (inactive); as for `CC(=O)N1N=C(c2ccc(C(F)(F)F)cc2)CC1c1ccc2c(c1)OCO2` (stereo not given), 95.8% (inactive). As for `O=[N+]([O-])c1cc([N+](=O)[O-])c(N2CCCC2)cc1NN=C(c1ccc(O)cc1)c1ccc(O)cc1`, the figure is 33.6% (inactive); as for `O=c1c2c(=NCCCN3CCCC3)cc3c(=O)n(CCCN4CCCC4)c(=O)c4c(NCCCN5CCCC5)cc(c(O)n1CCCN1CCCC1)c2c4-3`, 51.1% (inactive); as for `COc1ccc(-c2c3c(N)nc(-c4ccncc4)nc3nc3c2c(C)nn3-c2ccccc2)cc1`, 74.5% (inactive).

On to `COP(=O)(OC)C(c1ccc(O)cc1)(c1ccc(O)cc1)c1ccc(O)cc1`, for which the growth was 92.3% (inactive). As for `Cc1cc2c(cc1C)[n+](Cc1ccc3ccccc3n1)cn2Cc1ccc2ccccc2n1`, the figure is 96.4% (inactive); as for `O=c1[nH]c(SCc2ccccc2)nc2nc(Nc3ccc(NC(=S)Nc4ccccc4)cc3)nc(-c3ccc(O)cc3O)c12`, 99.3% (inactive); as for `COc1ccc(C(=O)/C=C/c2cccc(Nc3ccnc4cc(Cl)ccc34)c2)cc1`, 21.3% (inactive). As for `C=C1CC[C@@H]2[C@](C)(COC(C)=O)[C@H](OC(C)=O)CC[C@@]2(C)[C@@H]1CC(NCc1ccccc1)C1=CCOC1=O` (stereo not given in full), the figure is 23.5% (inactive); as for `COc1cc(/C=C/c2cc(/C=C/c3ccc(O)c(OC)c3)n(C(=O)c3ccc(Cl)cc3)n2)ccc1O`, 21.9% (inactive).

For `CC(C)N(Cc1ccccc1)c1c(Cl)ssc1=O`, the growth was 107% (inactive). Turning to `Cc1cnc2nc(-c3ccc(N(C)C)cc3)cn2c1`, the growth is 85.9% (inactive). As for `C(=C1c2ccccc2-c2ccccc21)c1ccncc1`, the figure is 4.8% (active). To `c1ccc2nc(Cn3c[n+](Cc4ccc5ccccc5n4)c4ccccc43)ccc2c1` belongs 102% (inactive).

On to `Cc1ccc(S(=O)(=O)NCCN2c3nc4ccccc4cc3Sc3cc4ccccc4nc32)cc1`, for which the growth was 63.1% (inactive). As for `COc1ccc(C(=O)/C=C/c2ccc(C)cc2)cc1OC`, the figure is 71.2% (inactive); as for `O=C(CSc1nnc(-c2cc(-c3ccccc3)nc3ccccc23)o1)c1ccc(Br)cc1`, 107% (inactive). To `CC1(C)CC2(C)CC(=O)C1C(C(=O)O)C2C(=O)O` (stereo not given) belongs 113% (inactive); to `O=C1N=C(N2CCOCC2)S/C1=C\c1cn(-c2ccccc2)nc1-c1ccccc1`, 60.2% (inactive); to `CC1CN(CC(O)c2ccc(Br)cc2)CCO1` (stereo not given), 108% (inactive).

Consider `Clc1ccc2[nH]cc(-c3cncn3CCc3ccccc3)c2c1`, for which the growth was 51.1% (inactive).

For `N#Cc1c(-c2ccccc2)cc(-c2ccccc2)n(CCCC(=O)O)c1=O`, the growth is 99.8% (inactive). To `COc1cccc(/C=N/Nc2nc3ccccc3s2)c1OC` belongs 91.7% (inactive); to `CC[C@@H](C)/C=C(C)/C=C/C(O)=C1\C(=O)N[C@@H](Cc2ccc(OC(=O)[C@@](OC)(c3ccccc3)C(F)(F)F)cc2)C1=O`, 49.6% (inactive).

With `CC[C@H]1CN2CCc3cc(OC)c(OC)cc3C2C[C@@H]1CC1NCCc2cc(OC)c(OC)cc21` (stereo not given in full), the growth is -9.95% (active). To `N#Cc1c(-c2ccccc2)cc(-c2ccccc2)n(CC(=O)O)c1=O` belongs 26.2% (inactive); to `CCn1cnc(C[C@H](NC(=O)[C@H](CCCCNC(=O)Nc2cc(C(F)(F)F)cc(C(F)(F)F)c2)NC(=O)Nc2cc(C(F)(F)F)cc(C(F)(F)F)c2)C(=O)OC)c1`, 51.5% [100 µM] (inactive). `CC(=O)N1N=C(c2ccc(Nc3ccnc4cc(Cl)ccc34)cc2)CC1c1ccc(Cl)cc1` (stereo not given): the growth is 22.9% (inactive). As for `O=C(COc1ccc(/C=C2\Oc3ccc4ccccc4c3C2=O)cc1)c1ccc(Cl)cc1`, the figure is 107% (inactive); as for `CCOC(=O)N1CCC(N=C2CSc3nnc(-c4cc(C(F)(F)F)cc(C(F)(F)F)c4)n3N2)CC1`, 14.1% (inactive).

Values taken from PubChem BioAssay (NCI).
